Test results as given in the supplement of paper PMC8728848.
The sample as a whole holds a higher share of the strongest signals than the screen did.

Key:
Test in all cases: glycan array binding signal (z-score within array); higher = stronger binding
Conditions in all cases: glycan notation: IUPAC condensed, linker removed
[1] = target: GlcNAc(b1-2)[GlcNAc(b1-6)]Man(a1-6)[GlcNAc(b1-4)][GlcNAc(b1-2)Man(a1-3)]Man(b1-4)GlcNAc(b1-4)GlcNAc
Summary of the method: (§1)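 Glycan array data were curated from 3228 arrays in the Consortium for Functional Glycomics database and kept only where the protein sequence was available. Glycan names were converted to IUPAC-condensed notation, and columns mapping to the same glycan were averaged. The binding signal is a within-array Z-score, averaged across arrays of the same protein sequence at different concentrations or buffers and across linkers. Negative Z-scores can be read as non-binding.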

[2] = target: GlcNAc(b1-3)Fuc
Summary of the method: as §1

[3] = target: GlcNAc(b1-3)Gal
Summary of the method: as §1

[4] = target: GlcNAc(b1-3)Gal(b1-4)GlcNAc(b1-3)Gal(b1-4)GlcNAc(b1-2)Man(a1-3)[GlcNAc(b1-3)Gal(b1-4)GlcNAc(b1-3)Gal(b1-4)GlcNAc(b1-2)Man(a1-6)]Man(b1-4)GlcNAc(b1-4)[Fuc(a1-6)]GlcNAc
Summary of the method: as §1

[5] = target: GlcNAc(b1-3)Gal(b1-4)GlcNAc(b1-3)Gal(b1-4)GlcNAc(b1-3)Gal(b1-4)GlcNAc(b1-2)Man(a1-3)[GlcNAc(b1-3)Gal(b1-4)GlcNAc(b1-3)Gal(b1-4)GlcNAc(b1-3)Gal(b1-4)GlcNAc(b1-2)Man(a1-6)]Man(b1-4)GlcNAc(b1-4)[Fuc(a1-6)]GlcNAc
Summary of the method: as §1

[6] = target: Kdn(a2-3)Gal(b1-4)Glc
Summary of the method: as §1

[7] = target: Man(a1-2)Man(a1-3)[Man(a1-2)Man(a1-6)]Man
Summary of the method: as §1

[8] = target: Neu5Ac(a2-3)Gal(b1-3)GlcNAc(b1-2)Man(a1-3)[Neu5Ac(a2-3)Gal(b1-3)GlcNAc(b1-2)Man(a1-6)]Man(b1-4)GlcNAc(b1-4)GlcNAc
Summary of the method: as §1

[9] = target: Neu5Ac(a2-3)Gal(b1-3)GlcNAc(b1-3)Gal(b1-3)GlcNAc
Summary of the method: as §1

[10] = target: Neu5Ac(a2-3)Gal(b1-3)GlcNAc(b1-3)GalNAc
Summary of the method: as §1

[11] = target: Neu5Ac(a2-3)Gal(b1-4)GlcNAc(b1-2)Man
Summary of the method: as §1

[12] = target: Neu5Ac(a2-3)Gal(b1-4)GlcNAc(b1-3)Gal(b1-3)GlcNAc
Summary of the method: as §1

[13] = target: Neu5Ac(a2-3)Gal(b1-4)[Fuc(a1-3)]GlcNAc(b1-6)[Gal(b1-3)]GalNAc
Summary of the method: as §1

[14] = target: Neu5Ac(a2-3)Gal(b1-4)[Fuc(a1-3)]GlcNAc(b1-6)[Neu5Ac(a2-3)Gal(b1-3)]GalNAc
Summary of the method: as §1

[15] = target: Neu5Ac(a2-3)[GalNAc(b1-4)]Gal(b1-4)GlcNAc(b1-3)GalNAc
Summary of the method: as §1

[16] = target: Neu5Ac(a2-6)Gal(b1-4)Glc
Summary of the method: as §1

[17] = target: Neu5Ac(a2-6)Gal(b1-4)GlcNAc(b1-6)GalNAc
Summary of the method: as §1

[18] = target: Neu5Ac9Ac(a2-3)Gal(b1-3)GlcNAc
Summary of the method: as §1

[19] = target: Neu5Ac9Ac(a2-3)Gal(b1-4)GlcNAc
Summary of the method: as §1

[20] = target: Neu5Gc(a2-8)Neu5Gc(a2-6)Gal(b1-4)GlcNAc
Summary of the method: as §1

B1: FGF1 (Homo sapiens), P05230 (protein)
chain: MAEGEITTFTALTEKFNLPPGNYKKPKLLYSNGGHFLRILPDGTVDGTRDRSDQHIQLQLSAESVGEVYIKSTETGQYLAMTDGLLYGSQTPNEECLFLERLEENHYNTYISKHAEKNWFVGLKKNGSCKRGPRTHYGQAILFLPLPASSED
glycan array binding signal (z-score) [1]: -0.832
glycan array binding signal (z-score) [2]: 0.25
glycan array binding signal (z-score) [3]: -0.782
glycan array binding signal (z-score) [4]: -0.417
glycan array binding signal (z-score) [5]: 1.12
glycan array binding signal (z-score) [6]: 3.53
glycan array binding signal (z-score) [7]: -0.916
glycan array binding signal (z-score) [8]: 4.88
glycan array binding signal (z-score) [9]: -0.881
glycan array binding signal (z-score) [10]: -0.187
glycan array binding signal (z-score) [11]: 5.56
glycan array binding signal (z-score) [12]: -0.884
glycan array binding signal (z-score) [13]: 0.146
glycan array binding signal (z-score) [14]: 0.465
glycan array binding signal (z-score) [15]: -0.27
glycan array binding signal (z-score) [16]: 0.536
glycan array binding signal (z-score) [17]: 4.24
glycan array binding signal (z-score) [18]: 1.47
glycan array binding signal (z-score) [19]: -0.689
glycan array binding signal (z-score) [20]: -0.059
